PubChem BioAssay AID1159580 (chemical genetic matrix, 2015)
“And” between values parts separate entries of the source, which are not always exact repeats. Identical values can stand only once. Hit rate of the full screen: of about 5,500 compounds, about 2,000 (36%) were called active. Another 18% or so got no clear call; they are omitted. No stated cut-off is given here; in the data, active means normalized growth mostly below about 0.91 (no sharp cut-off); inconclusive means no clear call, values can overlap the other calls; inactive means mostly above about 0.92. This is one part of the list.

Assay: chemical genetic growth profiling, strain panel (AID 1159580);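 further: tested at 20 µM; growth read once vehicle control cultures reached saturation at 30 °C; 1 = growth at the plate median or of vehicle wells; lower values mean less growth of the strain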
Conditions: S. cerevisiae deletion strains, growth OD

Measured: normalized growth

C1CCN2C[C@@H]3C[C@H](CN4CCCC[C@@H]34)[C@H]2C1
inactive: locus YAL013W, strain DEP1, hits give low values 1.04 | locus YAL021C, strain ccr4, hits give low values 0.995 | locus YAL026C, strain drs2, hits give low values 1.02 | locus YAL030W, strain snc1, hits give low values 1.01 | locus YBL061C, strain skt5, hits give low values 0.999 | locus YBR009C, strain hhf1, hits give low values 1 | locus YBR021W, strain FUR4, hits give low values 1.02 | locus YBR023C, strain chs3, hits give low values 1.01 | locus YBR171W, strain sec66, hits give low values 1.01 | locus YBR229C, strain ROT2, hits give low values 0.999 | locus YBR231C, strain swc5, hits give low values 1.03 | locus YBR279W, strain paf1, hits give low values 1.01 | locus YCL011C, strain gbp2, hits give low values 1 | locus YCL016C, strain dcc1, hits give low values 0.991 | locus YCL029C, strain bik1, hits give low values 0.995 | locus YCL061C, strain MRC1, hits give low values 1.01 | locus YCL069W, strain vba3, hits give low values 1.01 | locus YCR088W, strain abp1, hits give low values 1.01 | locus YDL005C, strain med2, hits give low values 1.02 | locus YDL035C, strain GPR1, hits give low values 1.02 | locus YDL040C, strain nat1, hits give low values 1 | locus YDL074C, strain BRE1, hits give low values 1.01 | locus YDL101C, strain DUN1, hits give low values 1.01 | locus YDL134C, strain PPH21, hits give low values 1 | locus YDL185W, strain tfp1, hits give low values 1 | locus YDL192W, strain arf1, hits give low values 1.01 | locus YDR001C, strain nth1, hits give low values 1.01 | locus YDR069C, strain doa4, hits give low values 1.01 | locus YDR101C, strain arx1, hits give low values 1 | locus YDR137W, strain rgp1, hits give low values 1.01 | locus YDR150W, strain NUM1, hits give low values 1.01 | locus YDR159W, strain sac3, hits give low values 1.05 | locus YDR162C, strain NBP2, hits give low values 1.01 | locus YDR195W, strain ref2 0.996 | locus YDR297W, strain sur2, hits give low values 1.03 | locus YDR318W, strain mcm21, hits give low values 1.01 | locus YDR334W, strain swr1, hits give low values 1.01 | locus YDR335W, strain msn5, hits give low values 1.01 | locus YDR388W, hits give low values 0.994 | locus YDR392W, strain spt3, hits give low values 1.02 | locus YDR502C, strain sam2, hits give low values 1.01 | locus YEL003W, strain gim4, hits give low values 1.01 | locus YEL037C, strain rad23, hits give low values 0.994 | locus YEL061C, strain CIN8 (second series), hits give low values 1.01 | locus YEL061C, strain CIN8, hits give low values 1 | locus YER015W, strain faa2, hits give low values 1 | locus YER016W, strain bim1, hits give low values 1 | locus YER110C, hits give low values 0.999 | locus YER111C, strain swi4, hits give low values 0.993 | locus YER155C, strain BEM2 (second series), hits give low values 1.04 | locus YER155C, strain BEM2, hits give low values 1.01 | locus YER167W, strain BCK2, hits give low values 1.03 | locus YFR010W, strain ubp6, hits give low values 1.02 | locus YGL078C, strain dbp3, hits give low values 1 | locus YGL086W, strain mad1, hits give low values 1.01 | locus YGL167C, strain pmr1, hits give low values 1 | locus YGL173C, strain kem1, hits give low values 1.02 | locus YGL227W, strain vid30, hits give low values 1.01 | locus YGL240W, strain doc1, hits give low values 1.04 | locus YGL248W, strain PDE1, hits give low values 1 | locus YGL253W, strain hxk2, hits give low values 1 | locus YGR135W, strain pre9, hits give low values 0.996 | locus YGR252W, strain gcn5, hits give low values 1.02 | locus YHR013C, strain ard1, hits give low values 1.01 | locus YHR027C, strain rpn1, hits give low values 1.01 | locus YHR030C, strain SLT2, hits give low values 1.01 and 1.07 | locus YHR079C, strain IRE1 (second series), hits give low values 1 | locus YHR079C, strain IRE1, hits give low values 1.03 | locus YHR094C, strain hxt1, hits give low values 0.995 | locus YHR129C, strain ARP1, hits give low values 1.01 | locus YHR142W, strain chs7, hits give low values 1 | locus YHR200W, strain rpn10, hits give low values 1 | locus YIL066C, strain RNR3, hits give low values 1.03 | locus YIL073C, strain SPO22, hits give low values 1.02 | locus YIL125W, strain kgd1, hits give low values 1 | locus YIR030C, strain dcg1, hits give low values 1 | locus YJL092W, strain hpr5, hits give low values 1 | locus YJL095W, strain BCK1 (second series), hits give low values 1.01 | locus YJL095W, strain BCK1, hits give low values 1.02 and 1.04 | locus YJL115W, strain asf1, hits give low values 0.993 | locus YJL129C, strain trk1, hits give low values 1 | locus YJL134W, strain LCB3, hits give low values 1.01 | locus YJL154C, strain vps35, hits give low values 1 | locus YJL164C, strain tpk1, hits give low values 0.997 | locus YJL166W, strain qcr8, hits give low values 1.01 | locus YJL168C, strain set2, hits give low values 1 | locus YJL187C, strain SWE1 (second series), hits give low values 1.01 | locus YJL187C, strain SWE1, hits give low values 0.991 | locus YJR043C, strain POL32, hits give low values 1.01
